Measurements as given in PubChem BioAssay AID652104 (National Center for Advancing Translational Sciences (NCATS), 2013).
In all, about 410,000 compounds went through this assay and about 7,200 (1.8%) were called active. Inconclusive results (about 7%) are left out. The call rests on the fitted dose curve; in most records, active means well fitted activation curve with a large enough effect; inconclusive means small, poorly fitted or top-dose-only effect, or another doubt; inactive means no such curve, though single readings can be large or run the other way. What follows is part of a selection rich in actives, with near analogues and random picks from the rest.

Assay: qHTS of TDP-43 Inhibitors; further: nearly all actives have a fitted effect of over 50% in size; on growth rescue (activation): % of control where 0% means no effect
Conditions: TDP-43 expressing yeast growth rescue, BacTiter-Glo, 24 h; series mostly up to 46.1 µM; growth rescue (activation): at the top concentration
Procedure, shortened: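 Growth rescue of TDP-43-toxic yeast measured as ATP luminescence (BacTiter-Glo). Cells grown to mid-log in raffinose, induced in galactose at OD600=0.02, exposed to compound 24 hr at 30 deg C.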
Potency means the concentration at half of the fitted maximal effect.

SMILES | growth rescue (activation) | Potency
CCOC(=O)c1cc(-c2ccc(OC)c(S(=O)(=O)Nc3ccc(OC)cc3OC)c2)on1 | 14.4% (inactive) | 
CCS(=O)(=O)N1CCc2cc(C(=O)N3CCN(c4ccccc4OC)CC3)ccc21 | -2.38% (inactive) | 
COCCNC(=O)c1ccc2c(c1)N=C(C)c1cc(C)ccc1S2 | 4.19% (inactive) | 
O=C(Nc1ccc2nc(SCC(=O)N3CCCc4ccccc43)sc2c1)c1ccc(Cl)cc1 | -7.69% (inactive) | 
CC1C(=O)N(Cc2cn(Cc3ccco3)nn2)CCS(=O)(=O)N1Cc1ccc(-c2cccc(CO)c2)cc1 (configuration not stated) | 19.9% (inactive) | 
CC(C)c1ccc(C2CC(=O)N3CN(C4CCCCC4)CSC3=C2C#N)cc1 (configuration not stated) | -0.958% (inactive) | 
COCOCCn1cc(CN2CCS(=O)(=O)N(Cc3ccc(-c4ccc(OC)cc4)cc3)C(CC(C)C)C2=O)nn1 (configuration not stated) | 25.3% (inactive) | 
CC(O)(c1cccc(F)c1)c1nc(-c2ccc3c(c2)OCO3)cs1 (configuration not stated) | -55.4% (inactive) | 
CCN(Cc1ccccc1)S(=O)(=O)c1ccc2c(c1)CCCN2C(C)=O | 0% (inactive) | 
CC(C)c1ccc(NC(=O)Cn2nnc(C(=O)NCCc3ccccc3)c2N)cc1 | 6.09% (inactive) | 
Cc1ccc(NC(=O)CSc2nc3c(c(=O)[nH]2)CN(Cc2ccc4c(c2)OCO4)CC3)cc1C | -5.01% (inactive) | 
O=C(CNC(=O)Cc1ccccc1)NCC(=O)OCC(=O)c1ccccc1Cl | -11.4% (inactive) | 
O=C(COC(=O)c1ccc(Oc2ccccc2)cc1)Nc1nnc(-c2ccccc2)o1 |  | 22.4 µM (active)
CC1=C(c2ccc(C)c(C)c2)S(=O)(=O)NC1=NCc1ccccc1Cl | -4.02% (inactive) | 
Cc1ccc(-c2nc(CSCC(=O)NC3CCN(Cc4ccccc4)CC3)c(C)o2)cc1 | -25.4% (inactive) | 
Cc1ccccc1CNC(=O)c1ccc(NC(=O)N2CCCCc3ccccc32)cc1 | 4.84% (inactive) | 
COc1cc(C(=O)N2CCN(C(=O)COc3cccc(C)c3)CC2)cc(OC)c1OC | 9.38% (inactive) | 
Cc1cc(Br)cn2c(Cc3ccccc3C(F)(F)F)c(C3CCCCC3)nc12 | -0.49% (inactive) | 
CCc1cccc(-n2nnc(-c3nsc(NC(=O)c4ccc(C)cc4)n3)c2C)c1 | 18.4% (inactive) | 
COc1ccc(NC(=O)C(c2ccccc2)N2Cc3ccccc3C2=O)cc1 (configuration not stated) | 0% [at 9.22 µM] (inactive) | 
COc1ccc(CN2CN(C3CCCC3)CSC2=S)cc1 |  | 15.8 µM (active)
COc1cn(CC(=O)Nc2cccc(C)c2C)c(CN2CCCCC2)cc1=O | 8.28% (inactive) | 
Cc1cccc(-n2ccnc2SCC(=O)Nc2cccc3ccccc23)c1C |  | 22.4 µM (active)
O=S(=O)(c1cccc(C(F)(F)F)c1)N1c2ccccc2-n2cccc2C1c1cccnc1 (configuration not stated) |  | 25.1 µM (active)
COc1ccc(-c2nc(CCNC(=O)c3ccc(Br)o3)cs2)cc1 |  | 12.6 µM (active)

SMILES | growth rescue (activation) | Potency
COc1ccc(CNC(=O)c2cc3c(-c4ccccc4F)nn(C)c3s2)c(OC)c1 | 19.5% (inactive) | 
NNC(=O)CSc1nnc(-c2ccccc2)n1-c1ccccc1 | -9.48% (inactive) | 
Cc1ccc(N2CC(c3nnc(Cc4ccccc4Cl)o3)CC2=O)cc1 (configuration not stated) | 22.1% (inactive) | 
CC(C)c1ccc(Nc2nnc(SCC(=O)c3nnc(-c4ccccc4)o3)s2)cc1 |  | 20 µM (active)
CCOC(=O)CN1C(C(=O)c2ccccc2)=C(OC(=O)C(C)(C)C)c2ccccc2S1(=O)=O | 18.4% (inactive) | 
O=C(Nc1nc2ccc(F)cc2s1)c1nc(SCc2ccccc2F)ncc1Cl | 5.76% (inactive) | 
Cc1ccc2nc(-c3ccccc3)c(CC3CCCCC3)n2c1 | 0% (inactive) | 
O=C(CN1C(=O)CCn2nc(-c3ccccc3)cc21)NCc1ccccc1 | 18.2% [at 9.22 µM] (inactive) | 
COc1ccc(CC(=O)NCCc2sc3nc(-c4ccc(OC)cc4)nn3c2C)cc1 | 17% (inactive) | 
CCCCOc1ccc(CN2C(=O)C(=O)c3cc(Br)cc(C)c32)cc1OC |  | inactive
Cc1c(CNC2CCCCC2)c(C(=O)O)c(C)n1Cc1cccc(Cl)c1 | -1.7% (inactive) | 
O=C(CCn1ccc2cc(S(=O)(=O)N3CCCC3)ccc21)NCc1cccc(Cl)c1 | 17.2% (inactive) | 
CC(=O)c1cccc(NC(=O)c2nc(-c3ccccc3)n(-c3cccc(C)c3)n2)c1 |  | 22.4 µM (active)
CCOC(=O)c1ccccc1NC(=O)c1sc2nc(-c3ccc(F)cc3)cn2c1C | 19.9% (inactive) | 
COc1ccc(C(=O)NC(=S)NNC(=O)CCc2ccccc2)cc1 |  | 17.8 µM (active)
COc1ccc(C=C2CCC3C(CCCC34OCCO4)C2=O)cc1 (configuration not stated) | 0% (inactive) | 
COc1ccc(OCC(=O)Nc2cc(C)c(Cl)cc2OC)c([N+](=O)[O-])c1 | -6.38% (inactive) | 
Cc1ccc(S(=O)(=O)N2CCCc3cc(NS(=O)(=O)c4cc(C)ccc4C)ccc32)cc1 | 0% [at 9.22 µM] (inactive) | 
COc1ccc(-c2nc(CN3CCC(C(=O)NCCN(CC(C)C)CC(C)C)CC3)c(C)o2)cc1OC | -8.75% (inactive) | 
COc1cccc(-c2nnc3n(CCc4ccccc4)c(=O)c4ccccc4n23)c1O | 8.42% (inactive) | 
CN(C(=O)CSc1nc2ccc(NC(=O)COc3ccccc3)cc2s1)c1ccccc1 | 27.4% (inactive) | 
Cn1cc(S(=O)(=O)NC(c2ccccc2)c2ccccc2)c(=O)n(C)c1=O | -11.6% (inactive) | 
O=C(Nc1cc(C(F)(F)F)ccc1Cl)c1ccc2c(c1)CCN2S(=O)(=O)c1ccccc1 | 0.492% (inactive) | 
Cc1cc(C)cc(-n2c(SCC(=O)NCC3CCCO3)nc3c([nH]c4ccccc43)c2=O)c1 (configuration not stated) | 0% (inactive) | 
COc1cccc(-c2nnc(SCC(=O)N3CCC(C)CC3)o2)c1 | 42.2% (inactive) | 

SMILES | growth rescue (activation) | Potency
Cc1ccc(-c2ccc(CN3C(C)C(=O)N(Cc4cn(CCC5OCCCO5)nn4)CCS3(=O)=O)cc2)cc1 (configuration not stated) | 4.45% (inactive) | 
O=Cc1c(Cl)cccc1Cl | 22.7% (inactive) | 
CC(=O)Nc1ccc(-c2ccnc3c2CC(C(=O)NC(C)C)O3)cc1 (configuration not stated) | 22.5% (inactive) | 
COc1ccccc1N1CCN(C(CNC(=O)C(=O)NCc2ccc(C)cc2)c2cccnc2)CC1 (configuration not stated) | 7.84% (inactive) | 
CN1CCN(C2(CNC(=O)COc3ccc(C(C)(C)C)cc3)CCCCC2)CC1 | 4.73% (inactive) | 
CCOc1ccc(NC(=O)c2c(NC(=O)Cc3ccccc3)sc3c2CCCCC3)cc1 | 0.279% (inactive) | 
CCOc1ccc(N2CC(c3nc4ccccc4n3CCOc3ccc(OC)cc3)CC2=O)cc1 (configuration not stated) | 13.9% (inactive) | 
COC(=O)N/N=C/c1ccc(-c2ccc(Cl)c(Cl)c2)o1 |  | 12.6 µM (active)
CCc1cnc2c(c1SCC(=O)N1CCC(C)CC1)c(=O)n(C)c(=O)n2C | 11.7% (inactive) | 
COc1cc(OC)c(N(C)C(=O)c2cc3c(=O)oc4ccccc4c3s2)cc1Cl | 14.8% (inactive) | 
CC(C)CNc1ncnc2c1nnn2C | 12.5% (inactive) | 
CCOC(=O)C1CCN(c2ncnc3c2c(-c2ccccc2)cn3-c2cccc(C)c2)CC1 | 14.6% (inactive) | 
O=C(c1cnn(-c2ccc(Cl)cc2)c1)c1ccccc1O | -10.9% (inactive) | 
CC1=C[C@H]2Cc3cc(C)cc(C)c3S(=O)(=O)[C@@H]2C=C1 |  | 15.8 µM (active)
Cn1cc(S(=O)(=O)Nc2ccc(Cl)cc2Cl)c(=O)n(C)c1=O | -9.05% (inactive) | 
N#C/C(=C\c1ccccc1F)c1nc2ccccc2c(=O)[nH]1 | 3.78% (inactive) | 
CCN1CCN(CCCNC(=O)c2ccc3c(c2)sc2nc(-c4ccc(OC)cc4)cn23)CC1 | -44.4% (inactive) | 
CCOc1ccc(CNC(=O)c2ccc3c(c2)nnn3C2CCCC2)cc1 | 21.2% (inactive) | 
Cc1ccc(Cl)cc1NC(=O)CCS(=O)(=O)c1ccc(Br)s1 | 12.3% (inactive) | 
COc1ccc(-c2cc3nc(C)c(CCC(=O)NC(C)CCc4ccco4)c(C)n3n2)c(OC)c1 (configuration not stated) |  | 17.8 µM (active)
Cc1cc(OC(=O)c2ccc(OC(C)C)cc2)c([N+](=O)[O-])c(=O)[nH]1 |  | 22.4 µM (active)
COC(C/C=C/C(=O)[C@@H](C)OCc1ccccc1)OC |  | 20 µM (active)
CCCCCNC(=O)C(c1ccc(OC)cc1)n1c(=O)c(-c2ccccc2)nc2ccccc21 (configuration not stated) | 15.6% (inactive) | 
CCOC(=O)c1c(S(=O)(=O)NCC(=O)Nc2ccc(Cl)c(C(F)(F)F)c2)c(C)n(C)c1C | -5.08% (inactive) | 
NS(=O)(=O)c1ccc(CCNC(=O)CCCCCn2c(=O)[nH]c3ccccc3c2=O)cc1 | 10.1% (inactive) | 

SMILES | growth rescue (activation) | Potency
O=[N+]([O-])c1cc(-c2nc(-c3ccccc3)no2)ccc1NCc1ccco1 | 6.16% (inactive) | 
Cc1cccc(OCCSc2nc3ccc(NC(=O)COc4ccccc4C)cc3s2)c1 | -10.4% (inactive) | 
COc1ccc(CN2CCc3nc(Nc4ccccc4)ncc3C2)c(OC)c1OC | 9.73% (inactive) | 
O=C(CSc1nc2ccccc2o1)N1CCN(c2ccc(Cl)cc2)CC1 | 23.8% (inactive) | 
CCOc1ccc(/C=N/OCC(=O)NCc2cccs2)cc1 |  | 11.2 µM (active)
CC(C)c1ccc(NC(=O)C2CCN(c3nc(-c4ccc(C(C)C)cc4)no3)CC2)cc1 | 15.4% (inactive) | 
O=C(Nc1ccc2nc(SCCOc3ccccc3)sc2c1)c1ccco1 | -2.18% (inactive) | 
Cc1ccc2onc(CC(=O)N3CCN(c4ccc(Cl)cc4)CC3)c2c1 |  | 20 µM (active)
O=C(NCc1ccccc1)c1cc(-c2cccc(Cl)c2)on1 | 10.6% (inactive) | 
Cc1ccc(Nc2c(-c3ccc(C)s3)nc3ccccn23)cc1 | 7.23% (inactive) | 
COc1ccccc1NC(=O)c1sc2nc(C)c(C(=O)Nc3ccc(Cl)cc3)c(-c3ccc(Br)cc3)c2c1N | 3.6% (inactive) | 
CCOC(=O)c1cc(-c2ccccc2)n(-c2cccc(C(=O)Nc3cc(OC)cc(OC)c3)c2)c1C | 13.5% (inactive) | 
C/C(=N/OC(=O)c1c(-c2c(F)cccc2Cl)noc1C)c1cnccn1 | 3.39% (inactive) | 
COc1ccc(C(=O)NCC2CCCCC2)cc1S(=O)(=O)N1CCCC1 | 4.93% (inactive) | 
Cc1cccc(-n2ncc(C(=O)N3CCC(C)CC3)c2C2CCN(C(=O)OC(C)(C)C)CC2)c1 | -10.8% (inactive) | 
Cc1oc(C(N)=O)cc1COc1ccc(C(N)=O)cc1 | 6.24% (inactive) | 
COc1ccc(C)cc1Nc1nc2ccccc2c2nnc(C)n12 | 14.7% (inactive) | 
COc1ccccc1-c1cc2nc(NCc3cccc(Cl)c3)ccn2n1 |  | 17.8 µM (active)
Cc1ccc(NC(=O)C2CCN(S(=O)(=O)c3cc(-c4noc(C)n4)ccc3C)CC2)c(C)c1 | -6.47% (inactive) | 
Cc1cc(=O)c2cc(C(=O)Nc3cccc(C)c3C)ccc2[nH]1 | 0% [at 9.22 µM] (inactive) | 
COc1ccc(/C(N)=N/OC(=O)CCCc2ccccc2)cc1 |  | 22.4 µM (active)
Cc1cccc(NC(=O)Cn2c(=O)n(CCC(C)C)c(=O)c3cccnc32)c1 | -4.57% (inactive) | 
